# From PubChem
# Sampled rows, rich in hits. Any-hit rate of the full collection: about 3.6%.
# A3G deaminase: blocks human APOBEC3G single-stranded DNA deamination. recombinant A3G, ssDNA deamination FAM/TAMRA fluorescence. 330,000 tested, 0.28% active. inhibition, % at 20 µM. AID 493012;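 active = inhibition of at least 40% at 20 µM, with no more than 30% in the related APOBEC3A deaminase screen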;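 also: plate controls were DMSO wells with A3G for no effect and wells lacking A3G enzyme for full effect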
# MITF TRPM1 HTS: activators of MITF-driven TRPM1 promoter activity in SK-MEL-5 cells | SK-MEL-5 TRPM1-promoter luciferase, 24 h; % of positive control, neutral wells = 0 | activation, % at 12.5 µM | 300,000 tested, 0.75% active;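 active = mean activation of at least 80% with every replicate also reaching 80%; inconclusive = mean reaches 80% but some replicate falls short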;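 also: 0% = neutral control wells and 100% = parthenolide positive control wells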
# PHOSPHO1 inh: PHOSPHO1 (human) inhibition. 290,000 tested, 1.1% active. recombinant PHOSPHO1, absorbance phosphatase assay. Q8TCT1. inhibition, % at 13.3 µM; in the data active = inhibition above about 60%
# Target sequence (Q8TCT1 whole entry, looked up): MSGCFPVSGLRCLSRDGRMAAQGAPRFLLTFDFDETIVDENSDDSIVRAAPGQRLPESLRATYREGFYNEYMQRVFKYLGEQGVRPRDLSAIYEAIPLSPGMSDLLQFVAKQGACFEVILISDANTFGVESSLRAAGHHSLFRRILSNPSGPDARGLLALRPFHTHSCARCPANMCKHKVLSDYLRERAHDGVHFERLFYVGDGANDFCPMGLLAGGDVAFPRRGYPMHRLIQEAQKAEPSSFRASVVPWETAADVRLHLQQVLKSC
# esBAF inh: SWI/SNF esBAF complex inhibition. mouse ES cells, Bmi1-luciferase knock-in reporter, 24 h; 100% = twice the neutral-well signal. 350,000 tested, 2% active. reporter increase, % at 12.5 µM; in the data active = activation above about 40%; inconclusive = no clear call, values can overlap the other calls;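 also: 0% = median of the plate's neutral control wells and 100% = double that signal; a rise in the Bmi1 reporter signal indicates esBAF inhibition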
# Wnt bcat act: activates Wnt/beta-catenin signaling in a reporter cell assay | activator, plate reader | activation, % at 9.35 µM | 300,000 tested, 1.2% active | AID 743398; in the data active = activation above about 30%, passing the limit was not always enough; inconclusive = no clear call, values can overlap the other calls;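 also: 0% = neutral control wells and 100% = positive control wells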
# APOBEC3A inh: inhibitors of human APOBEC3A DNA deaminase. P31941. recombinant A3A, FAM/TAMRA ssDNA deamination fluorescence. inhibition, % at 20 µM. 330,000 tested, 0.41% active. AID 493011;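 active = at least 40% inhibition at 20 µM here, with at most 30% in a related deaminase screen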;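 also: plate controls were A3A with DMSO for no effect and wells lacking A3A enzyme for full effect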
# Target sequence (P31941 whole entry, looked up): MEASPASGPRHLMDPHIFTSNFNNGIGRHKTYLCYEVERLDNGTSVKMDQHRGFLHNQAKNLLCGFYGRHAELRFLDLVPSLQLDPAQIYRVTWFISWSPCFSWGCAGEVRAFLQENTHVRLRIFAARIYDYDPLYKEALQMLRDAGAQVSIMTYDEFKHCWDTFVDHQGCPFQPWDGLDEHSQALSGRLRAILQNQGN
# The depositor's hits bear a star; ? = inconclusive; nt = no result shown.
SMILES,A3G deaminase,MITF TRPM1 HTS,PHOSPHO1 inh,esBAF inh,Wnt bcat act,APOBEC3A inh
C[C@@H]1CN([C@H](C)CO)S(=O)(=O)c2ccc(C#Cc3ccc(F)cc3)cc2O[C@@H]1CN(C)C,nt,nt,nt,-4,nt,nt
C[C@H](CO)N1C[C@H](C)[C@H](CN(C)C(=O)Nc2ccccc2F)OCc2cn(nn2)CCCC1=O,nt,nt,nt,-2,nt,nt
CC(=O)c1cccc(NC(=O)Nc2ccccc2)c1,-5,39,37,22,7,1
COc1cccc(C(=O)Nc2ccc3c(c2)OC[C@H](C)N(C)C[C@@H](C)[C@@H](OC)CN(C)C3=O)c1,nt,nt,nt,-3,nt,nt
COc1cccc(NC(=O)c2ccc3nsnc3c2)c1,-4,62,14,56*,24,-3
S=c1nc(NCCc2ccccc2Cl)c2ccccc2[nH]1,-8,72,11,41*,26,-3
COC(=O)c1ccc(-c2nc3ccc(C)cc3o2)cc1,-11,-6,7,52*,55*,-1
Clc1ccccc1NN=Cc1ccccn1,nt,nt,nt,nt,60*,nt
CCN1[C@@H]2Cn3c(ccc(C4=CCCCC4)c3=O)[C@H]1[C@@H](C(=O)NCCc1ccncc1)[C@@H]2CO,nt,nt,nt,-8,nt,nt
COc1ccc(CN(C)C[C@@H]2Oc3c(NC(=O)c4cc(C)nn4C)cccc3C(=O)N([C@H](C)CO)C[C@H]2C)cc1,nt,nt,nt,1,nt,nt
CNc1cccccc1=S,68,nt,76*,-5,-6,37
CCCN(Cc1ccc(C)cc1)C(=O)c1ccc(CNS(=O)(=O)c2ccc(C(C)=O)cc2)cc1,2,?,nt,62*,2,-1
Cn1c(-c2ccncc2)nc2ccccc21,-6,3,34,3,2,-6
COc1ccc(NC(=O)c2cc3ccccc3oc2=O)c(OC)c1,13,nt,19,47*,27,-4
COC(=O)CCC(=O)c1oc2ccc(OC)cc2c1N,-1,109*,-56,29,nt,3
COc1ccc2nc(NC(=O)c3cc(C)oc3C)sc2c1,1,96*,-11,32,nt,3
Cc1ccc(-n2nnc(-c3cc4ccccc4nc3Cl)n2)cc1,-14,nt,26,45*,1,-2
CC1CCc2sc(C(=O)N3CCC(C(N)=O)CC3)cc2C1 (stereo not given),-2,nt,nt,34,36*,0
O=C(CSc1nnc(COc2ccccc2)n1Cc1ccco1)c1ccc(F)cc1,-1,0,78*,6,-6,0
Cc1c(NC(=O)Nc2cccc(F)c2)c(=O)n(-c2ccccc2)n1C,-5,-4,61*,-5,2,-3
COc1cccc(/C=N/NC(=O)Cn2ccnc2C)c1,-7,-3,13,nt,-2,3
COc1ccc(NC(=O)N(C)C[C@H]2Oc3c(NC(=O)c4cc(C)nn4C)cccc3C(=O)N([C@H](C)CO)C[C@H]2C)cc1,nt,nt,nt,1,nt,nt
CCOC(=O)c1ccc2c(c1)nc(SCC(=O)c1ccco1)n2CC,-8,22,79*,1,2,2
Cc1ccc(S(=O)(=O)N(C)C[C@H]2Oc3ccc(NC(=O)Cc4cn(C)c5ccccc45)cc3CC(=O)N([C@H](C)CO)C[C@H]2C)cc1,nt,nt,nt,9,nt,nt
C[C@@H]1CCCCO[C@@H](CN(C)S(=O)(=O)c2ccc(F)cc2)[C@H](C)CN([C@H](C)CO)C(=O)c2cc(NC(=O)C3CCCCC3)ccc2O1,nt,nt,nt,0,nt,nt
SMILES,A3G deaminase,MITF TRPM1 HTS,PHOSPHO1 inh,esBAF inh,Wnt bcat act,APOBEC3A inh
COc1ccccc1S(=O)(=O)N[C@@H]1CC[C@H](CCn2cc(C3CC3)nn2)O[C@@H]1CO,nt,nt,nt,0,nt,nt
C[C@@H]1CN([C@@H](C)CO)C(=O)c2cc(NC(=O)CCC(F)(F)F)ccc2O[C@H]1CN(C)S(=O)(=O)c1cccs1,nt,nt,nt,-4,nt,nt
Cc1cc(C)c(C)c(C(=O)CSc2nnc(C)c(=O)[nH]2)c1C,nt,nt,89*,nt,nt,nt
O=C(/C=C/c1cccs1)Nc1ccc([N+](=O)[O-])cc1,-6,68,-3,nt,31*,-2
O=C(Nc1ccncc1)c1cc2ccccc2cc1O,-11,71,nt,53*,47*,-3
Cc1nc(NC(=O)c2ccccc2)sc1-c1csc(NCCc2ccccc2)n1,-4,-3,62*,23,-4,0
Cc1ccc(/C=N/Nc2cc(C)nc(NCc3ccccc3)n2)cc1,-3,nt,16,4,-2,-1
c1ccc2cc(OCc3nc4ccccc4[nH]3)ccc2c1,-5,21,-10,51*,nt,1
O=C(Nc1ccccc1)C1=C[C@@H](C2CC2)C[C@@H](OCCCCO)O1,-1,36,18,67*,?,-1
Cc1ccc2nc(-c3ccc(NC(=S)NCC(C)(C)CN(C)C)cc3)sc2c1,nt,14,nt,-14,56*,nt
COc1cccc(NC(=O)c2nn(C)cc2Br)c1,0,41,nt,55*,nt,0
COc1cccc(C(=O)Nc2ccc3c(c2)OC[C@@H](C)N(CCc2ccccc2)C[C@H](C)[C@H](OC)CN(C)C3=O)c1,nt,nt,nt,1,nt,nt
CC(=O)N1c2ccccc2C2(O)N=C(C)SC12 (stereo not given),46*,-3,72*,nt,nt,-1
NC(=O)COC(=O)c1ccc2c(c1)S(=O)(=O)c1ccccc1C2=O,-7,-6,20,-3,-1,1
Cc1ccc(-c2csc(Nc3ccc(C(=O)O)cc3)[n+]2Cc2ccccc2)cc1,-2,9,62*,nt,3,-8
CC(=O)N/C(N)=N/c1nc2cc(C)ccc2o1,-7,nt,6,nt,18,-1
C[C@@H]1CN([C@@H](C)CO)C(=O)c2cc(NS(C)(=O)=O)ccc2O[C@@H](C)CCCCO[C@@H]1CN(C)C(=O)Cc1ccccc1,nt,nt,nt,-7,nt,nt
CCN(CC)c1ccc(/C=N/Nc2cccc(C)c2)c(O)c1,4,-9,5,nt,6,3
O=C(C1CCC1)N1CC[C@H]2[C@H](CO)Nc3ccc(C#Cc4cccc(F)c4)cc3[C@H]21,nt,nt,nt,-3,nt,nt
Cc1ccc(OCCN2CCOCC2)cc1C,-5,nt,9,22,3,-6
CC(=O)N=C(N)Sc1nc2ccccc2[nH]1,-8,nt,25,69*,61*,-5
Cn1c(=O)[nH]c(=O)c2c1nc1n2CCN1Cc1ccccc1,-4,-7,-4,2,nt,0
CCOC(=O)N1CCN(C(=O)CSc2ccc3nnc(-c4ccncc4)n3n2)CC1,-6,4,-5,-1,-1,-2
COc1ccc(C2=Nc3ccccc3OC2)cc1,-1,64,11,64*,21,0
COc1ncccc1-c1nnn(-c2ccc(Cl)c(Cl)c2)n1,-9,102*,39,88*,39*,0
O=C(Nc1ncc([N+](=O)[O-])s1)c1cccc([N+](=O)[O-])c1,-4,-5,44,-58,38*,-1
